In assay [1] the target is Rap guanine nucleotide exchange factor 3 (Homo sapiens) (UniProt O95398). As to the kind of experiment: Confirmatory qHTS for antagonist of cAMP-regulated guanine nucleotide exchange factor 3 (EPAC1) (AID 1645880). Further: nearly all actives have a fitted effect of over 55% in size. Further: potency means the concentration at half of the fitted maximal effect.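 On activity, negative = inhibition: plate controls were DMSO only for no effect and full effect of the ATA control for full effect.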 The note with it: EPAC1 Rap1B-BODIPY-GDP exchange, fluorescence; activity, negative = inhibition: at 115 µM (top of the series). The essentials:
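Nucleotide exchange uses 100 nM EPAC1, 250 nM RAP1B-BODIPY-GDP and 50 uM GDP, with compounds in a concentration-titration series. After 5 min at room temperature, fluorescence (480 nm ex/540 nm em) is read every 5 min for 30 min. Data are normalized to control ATA and DMSO.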
(In qHTS, concentration-response curves come from the screen itself.)

Assay [2] has the same target. As to the kind of experiment: Confirmatory qHTS for agonist of cAMP-regulated guanine nucleotide exchange factor 3 (EPAC1) (AID 1645881).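 Further: EPAC1 catalysed release of BODIPY-GDP from Rap1B seen as fluorescence loss; 100% = effect of cAMP agonist control; nearly all actives have a fitted effect of over 75% in size.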
In assay [3] the target is Rap guanine nucleotide exchange factor 4 (Homo sapiens) (UniProt Q8WZA2). As to the kind of experiment: Confirmatory qHTS for agonist of cAMP-regulated guanine nucleotide exchange factor 4 (EPAC2) (AID 1645884).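 Further: nucleotide exchange releases bodipy-GDP from Rap1 and this lowers its fluorescence; on the % scale 0 is the no-effect control and ±100 the full control effect; nearly all actives have a fitted effect of over 65% in size.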
Sequence of Rap guanine nucleotide exchange factor 4 (Homo sapiens) (Q8WZA2 whole entry, looked up): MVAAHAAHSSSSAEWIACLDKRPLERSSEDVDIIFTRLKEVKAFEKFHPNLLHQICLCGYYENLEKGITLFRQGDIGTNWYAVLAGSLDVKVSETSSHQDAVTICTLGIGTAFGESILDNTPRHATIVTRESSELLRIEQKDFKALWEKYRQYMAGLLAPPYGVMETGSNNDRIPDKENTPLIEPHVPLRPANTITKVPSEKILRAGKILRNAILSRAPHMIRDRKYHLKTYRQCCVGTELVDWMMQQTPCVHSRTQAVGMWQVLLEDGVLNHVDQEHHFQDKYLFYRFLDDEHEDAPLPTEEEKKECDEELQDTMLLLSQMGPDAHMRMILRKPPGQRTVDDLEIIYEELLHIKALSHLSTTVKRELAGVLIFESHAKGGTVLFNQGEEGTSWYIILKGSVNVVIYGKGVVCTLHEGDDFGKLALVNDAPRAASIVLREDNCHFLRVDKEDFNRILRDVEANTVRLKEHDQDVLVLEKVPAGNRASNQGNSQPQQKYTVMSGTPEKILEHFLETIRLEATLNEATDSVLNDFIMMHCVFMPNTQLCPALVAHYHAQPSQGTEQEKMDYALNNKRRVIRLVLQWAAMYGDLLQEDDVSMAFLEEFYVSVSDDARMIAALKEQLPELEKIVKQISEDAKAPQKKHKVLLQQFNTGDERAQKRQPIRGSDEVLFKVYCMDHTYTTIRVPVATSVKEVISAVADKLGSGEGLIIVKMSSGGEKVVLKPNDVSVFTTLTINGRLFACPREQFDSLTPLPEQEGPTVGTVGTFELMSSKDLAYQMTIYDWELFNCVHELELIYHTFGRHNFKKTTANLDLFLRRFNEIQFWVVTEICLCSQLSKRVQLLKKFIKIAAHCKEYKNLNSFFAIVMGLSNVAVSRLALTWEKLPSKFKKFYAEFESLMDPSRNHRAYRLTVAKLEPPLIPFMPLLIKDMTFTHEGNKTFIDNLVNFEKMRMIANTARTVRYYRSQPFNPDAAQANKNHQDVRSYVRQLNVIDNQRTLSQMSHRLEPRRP
Assay [4] deals with Rap guanine nucleotide exchange factor 3 (Homo sapiens) (UniProt O95398). As to the kind of experiment: Counterscreen qHTS for agonist of cAMP-regulated guanine nucleotide exchange factor 3 (EPAC1) (AID 1645889). Further: % of control where 0% means no effect; nearly all actives have a fitted effect of over 40% in size. The essentials:
(§1)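 Measured: fluorescence of BODIPY-GDP bound to Rap1B, which falls as exchange proceeds. Conditions include 50 uM competing GDP, 5 and 30 min reads, and a later cAMP challenge for antagonist detection.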

Assay [5] deals with Tumor susceptibility gene 101 protein (Homo sapiens) (UniProt Q99816). As to the kind of experiment: qHTS Assay for Iinhibitors of HIV-1 Budding by Blocking the Interaction of PTAP/TSG101: Hit Validation (AID 651600). Further: potency means the concentration at half of the fitted maximal effect; nearly all actives have a fitted effect of over 70% in size. The method, boiled down:
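Compounds are added to the Tsg101 binding domain (10 uM final) in pH 7.5 HEPES buffer. FITC-PTAP peptide follows at 50 nM final. After 20 min at r.t., polarized FITC emission is measured.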

The target of assay [6] is Rap guanine nucleotide exchange factor 3 (Homo sapiens) (UniProt O95398). As to the kind of experiment: Counterscreen qHTS for antagonist of cAMP-regulated guanine nucleotide exchange factor 3 (EPAC1) (AID 1645888). Further: potency means the concentration at half of the fitted maximal effect. The essentials:
as §1
(A counterscreen serves to expose hits that act by an unwanted route or on another target.)

Assay [7] deals with Rap guanine nucleotide exchange factor 4 (Homo sapiens) (UniProt Q8WZA2). As to the kind of experiment: Confirmatory qHTS for antagonist of cAMP-regulated guanine nucleotide exchange factor 4 (EPAC2) (AID 1645885). Further: nearly all actives have a fitted effect of over 25% in size.

Inconclusive results are not listed. A number with no mark means an inactive call. The source made the active and inactive calls. The call rests on the fitted dose curve; in most records, active means well fitted curve in the direction sought with a large enough effect; inconclusive means small, poorly fitted or top-dose-only effect, or another doubt; inactive means no such curve, though single readings can be large; an effect the other way counts as inactive or inconclusive.

Sequence of Rap guanine nucleotide exchange factor 3 (Homo sapiens) (O95398 whole entry, looked up): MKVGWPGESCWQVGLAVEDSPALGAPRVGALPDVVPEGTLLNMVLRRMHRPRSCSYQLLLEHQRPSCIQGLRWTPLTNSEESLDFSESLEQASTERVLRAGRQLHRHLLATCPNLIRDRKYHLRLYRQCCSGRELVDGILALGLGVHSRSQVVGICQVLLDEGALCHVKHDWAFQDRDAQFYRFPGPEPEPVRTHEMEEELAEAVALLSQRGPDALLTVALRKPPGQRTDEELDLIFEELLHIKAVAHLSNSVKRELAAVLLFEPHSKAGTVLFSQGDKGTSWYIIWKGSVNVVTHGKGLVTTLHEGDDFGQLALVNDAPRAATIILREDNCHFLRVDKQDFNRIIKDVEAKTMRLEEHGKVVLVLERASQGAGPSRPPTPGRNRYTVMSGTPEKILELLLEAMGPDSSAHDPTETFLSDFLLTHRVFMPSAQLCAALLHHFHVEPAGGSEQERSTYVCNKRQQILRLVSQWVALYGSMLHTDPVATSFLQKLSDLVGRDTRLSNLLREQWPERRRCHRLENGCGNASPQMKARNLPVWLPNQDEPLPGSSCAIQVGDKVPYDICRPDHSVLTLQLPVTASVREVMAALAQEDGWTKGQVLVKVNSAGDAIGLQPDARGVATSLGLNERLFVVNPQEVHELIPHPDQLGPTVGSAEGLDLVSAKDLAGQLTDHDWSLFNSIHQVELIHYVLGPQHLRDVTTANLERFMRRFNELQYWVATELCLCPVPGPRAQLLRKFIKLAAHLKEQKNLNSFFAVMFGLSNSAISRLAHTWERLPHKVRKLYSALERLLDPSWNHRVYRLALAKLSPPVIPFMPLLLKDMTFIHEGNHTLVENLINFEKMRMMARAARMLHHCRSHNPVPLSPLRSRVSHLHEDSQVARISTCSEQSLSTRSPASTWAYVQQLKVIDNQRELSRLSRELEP
Sequence of Tumor susceptibility gene 101 protein (Homo sapiens) (Q99816 whole entry, looked up, the tested form may be a part): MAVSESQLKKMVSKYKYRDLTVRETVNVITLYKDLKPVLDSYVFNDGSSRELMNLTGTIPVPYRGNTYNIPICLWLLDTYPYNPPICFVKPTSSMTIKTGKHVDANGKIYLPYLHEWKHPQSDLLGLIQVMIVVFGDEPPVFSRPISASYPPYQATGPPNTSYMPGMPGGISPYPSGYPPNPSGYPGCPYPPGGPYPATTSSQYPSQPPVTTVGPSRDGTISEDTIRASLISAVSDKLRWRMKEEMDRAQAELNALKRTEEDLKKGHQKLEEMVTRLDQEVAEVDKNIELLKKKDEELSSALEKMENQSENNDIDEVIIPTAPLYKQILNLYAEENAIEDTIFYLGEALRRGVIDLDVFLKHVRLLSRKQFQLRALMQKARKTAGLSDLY

For the molecule `CCOC(=O)C1(Cc2ccccc2)C(=O)Nc2ccccc21` (configuration not stated), the Potency result in assay [1] and in assay [2] was “inactive” each time. Further, the activation in assay [3] is 2.58% [at 17.1 µM, percent relative to cAMP agonist control]; in assay [4] it was 32.7% [at 30.8 µM].
For the molecule `Oc1[nH]c2ccc(Br)cc2c1N=Nc1ccc(F)cc1`, the results for the Potency in assay [5], in assay [1] and in assay [6] were 10.3 µM (active), 84.9 µM (active) and 70.8 µM (active), respectively. Further, the Potency entry in assay [2], in assay [3] and in assay [4] was “inactive” each time.
`O=C1C=C(c2ccccc2)C(c2ccccc2)C1` (configuration not stated): the Potency entry in assay [1], in assay [2], in assay [3] and in assay [4] was “inactive” in each case.
Take `CCOC(=O)c1c(NC(=O)CSc2nnc(C)c(=O)[nH]2)sc(C)c1-c1ccc(C)cc1`: the Potency in assay [1] is 75.7 µM (active). The Potency result in assay [2], in assay [3] and in assay [4] was “inactive” throughout.
For `Cc1nc(S/C(=C/c2ccc(-c3cc(Cl)ccc3C)o2)C(=O)O)n[nH]1`, in assay [1], the Potency was 26.9 µM (active). The Potency result in assay [2], in assay [3] and in assay [4] was “inactive” throughout.
In the case of `CCOCCCn1c(=N)c(S(=O)(=O)c2ccccc2)cc2c(=O)n3cc(C)ccc3nc21`, the Potency entry in assay [1], in assay [2], in assay [3] and in assay [4] was “inactive” in each case.
With `COc1ccc(OC)c(/C=C/c2ccnc3ccccc23)c1`, the Potency result in assay [1] and in assay [2] was “inactive” throughout. Besides, the activation in assay [3] is 0% [at 17.1 µM, percent relative to cAMP agonist control]; in assay [4] it was 14.1% [at 30.8 µM].
On to `Oc1ccc2ccccc2c1-c1sc(Nc2ccccc2)n[n+]1-c1ccc(F)cc1`, for which the Potency in assay [5] is 10.3 µM (active); in assay [1], 19 µM (active). Moreover, the Potency result in assay [2], in assay [3] and in assay [4] was “inactive” each time.
For the molecule `CC(NC(=O)c1ccc(Br)s1)c1ccncc1` (configuration not stated), the Potency entry in assay [1], in assay [2], in assay [7] and in assay [6] was “inactive” throughout.
Turning to `COCCOC(=O)c1c(-c2ccccc2)c(-c2ccccc2)nn(C)c1=O`, the Potency entry in assay [1], in assay [2], in assay [7] and in assay [6] was “inactive” each time.
For the molecule `CCOc1ccccc1N1CCN(C(=O)c2cc3c(s2)CCC3)CC1`, the Potency entry in assay [1], in assay [2], in assay [7] and in assay [6] was “inactive” in each case.
Take `CC(=O)c1cccc(NC2c3ccccc3C(=O)N2Cc2ccc3c(c2)OCO3)c1` (configuration not stated): the Potency result in assay [1], in assay [2], in assay [7] and in assay [6] was “inactive” in each case.
Regarding `CCCCCCOC(=O)C(C#N)c1nc2ccccc2nc1N1CCCCC1` (configuration not stated), the Potency entry in assay [1], in assay [2], in assay [7] and in assay [6] was “inactive” in each case.
On to `C=Nc1ccc(/C=C/c2ccnc3ccccc23)cc1`, for which the Potency entry in assay [1], in assay [2] and in assay [7] was “inactive” throughout.
With `O=C1CCC(C(=O)Nc2ccccc2N2CCCC2)=NN1`, the Potency entry in assay [1], in assay [2], in assay [7] and in assay [6] was “inactive” each time.
